Outcome and AC50 data for 32 compounds are collected here from PubChem BioAssay (EPA / NIEHS).

The structures appear in SMILES notation. Activity calls are given as the source filed them. The calls were made as follows: active = hit-call score of the fitted dose curve at least 0.9, where 1 is the maximum; inactive = score below 0.9.

What is called AC50 is the concentration giving half of the maximal activity seen.

Hypoxia-inducible factor 1-alpha (Homo sapiens), sequence (Q16665 whole entry, looked up): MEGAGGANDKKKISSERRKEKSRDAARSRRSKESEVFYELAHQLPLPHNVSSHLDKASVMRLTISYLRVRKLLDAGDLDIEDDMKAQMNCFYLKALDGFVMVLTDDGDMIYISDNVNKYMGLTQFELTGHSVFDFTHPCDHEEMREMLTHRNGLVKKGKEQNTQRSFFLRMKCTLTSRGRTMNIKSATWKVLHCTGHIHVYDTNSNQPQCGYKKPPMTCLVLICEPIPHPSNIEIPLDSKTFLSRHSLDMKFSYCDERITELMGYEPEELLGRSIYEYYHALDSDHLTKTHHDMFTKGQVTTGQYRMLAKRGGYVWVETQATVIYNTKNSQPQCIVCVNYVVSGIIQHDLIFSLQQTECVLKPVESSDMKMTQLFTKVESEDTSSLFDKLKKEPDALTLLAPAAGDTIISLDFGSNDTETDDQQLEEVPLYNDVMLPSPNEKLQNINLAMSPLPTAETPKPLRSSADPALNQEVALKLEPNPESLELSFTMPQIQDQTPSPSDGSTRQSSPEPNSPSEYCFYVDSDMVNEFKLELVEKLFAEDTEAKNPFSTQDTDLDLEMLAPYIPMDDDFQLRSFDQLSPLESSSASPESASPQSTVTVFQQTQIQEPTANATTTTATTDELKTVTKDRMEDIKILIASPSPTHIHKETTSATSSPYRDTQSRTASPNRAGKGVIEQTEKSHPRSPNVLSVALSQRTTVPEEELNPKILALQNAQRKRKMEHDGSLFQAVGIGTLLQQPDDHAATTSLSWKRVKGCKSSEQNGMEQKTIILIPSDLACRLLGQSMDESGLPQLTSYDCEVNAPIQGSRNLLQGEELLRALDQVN

Read-out in the first assay: Hypoxia-inducible factor 1-alpha (Homo sapiens) (UniProt Q16665)
In words: LTEA_HepaRG_HIF1A: Life Technologies and Expression Analysis (LTEA) Assay for Hypoxia-inducible factor 1 (HIF1A) Trancription factor using HepaRG (AID 2283503). The settings on record: mRNA level, 48 h; actives raise or lower the signal. A digest of the protocol:
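HIF1A transcript level read by qRT-PCR (ACTB, GAPDH, POLR2A normalization) after 48 h chemical exposure of HepaRG cultures. Eight half-log concentrations, top 100 uM, 0.5% DMSO vehicle, duplicates; bidirectional curve fit against DMSO baseline.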
Turning to `CC(C)(O)C(=O)Nc1ccc([N+](=O)[O-])c(C(F)(F)F)c1`, the compound was called inactive. Regarding `CCC(C)(CC)c1cc(NC(=O)c2c(OC)cccc2OC)on1`, the compound was classed as inactive. Same read-out and setting: the value for `Cc1ccccc1O` was “inactive”; that for `CN(C)CCO` was “inactive”; that for `Cc1ccccc1CO[C@@H]1C[C@@]2(C(C)C)CC[C@]1(C)O2` was “inactive”.

As for `Cc1cc(-c2ccc(N)c(C)c2)ccc1N`, the call was inactive. As for `c1cc2ccc3cccc4ccc(c1)c2c34`, the result was inactive. With `Oc1c(Cl)c(Cl)c(Cl)c(Cl)c1Cl`, the half-maximal activity concentration (AC50) was 5.16 µM (active).

`O=NN(c1ccccc1)c1ccccc1`: the result was inactive. Still for that read-out and setting: the value for `Clc1ccc(C(c2ccccc2Cl)C(Cl)(Cl)Cl)cc1` (stereo not drawn) was “inactive”.

For the compound `NS(=O)(=O)C(F)(F)C(F)(F)C(F)(F)C(F)(F)C(F)(F)C(F)(F)C(F)(F)C(F)(F)F`, the AC50 is 11.4 µM (active).

Take `O=S(=O)(O)C(F)(F)C(F)(F)C(F)(F)C(F)(F)F`: the outcome was inactive.

Take `Nc1ccc(-c2ccc(N)cc2)cc1`: the call was inactive.

Consider `C=CC(N)=O`, for which the call was inactive. Still for that read-out and setting: next, `CCOCCOC(C)=O`: “inactive”. `O=C(O)C(F)(F)C(F)(F)C(F)(F)C(F)(F)C(F)(F)C(F)(F)C(F)(F)C(F)(F)F`: the outcome was inactive. As to `CCCCCCCCCc1ccc(O)cc1`, the compound was called inactive. Consider `CO/C=C(/C(=O)OC)c1ccccc1COc1cccc(C(F)(F)F)n1`, for which the AC50 was 32 µM (active). Still for that read-out and setting: next, `ClC1=C(Cl)[C@]2(Cl)[C@@H]3[C@@H]4C[C@@H]([C@H]5O[C@@H]45)[C@@H]3[C@@]1(Cl)C2(Cl)Cl`: 0.0315 µM (active). Turning to `Cc1ccccc1[N+](=O)[O-]`, the compound was classed as inactive. Still for that read-out and setting: the value for `Oc1ccc(Cl)cc1Cl` was “inactive”; that for `Clc1ccc(C(Cl)(Cl)Cl)cc1` was “inactive”. For the compound `C=CC(=O)NCNC(=O)C=C`, the concentration at half-maximal activity (AC50) was 15.6 µM (active). Regarding `C1CC2OC2CC1C1CO1` (stereo not drawn), the compound was called inactive. Same read-out and setting: next, `O=C(NC(=O)c1c(F)cccc1F)Nc1cc(Cl)c(OC(F)(F)C(F)F)c(Cl)c1`: “inactive”; `O=C(NC(=O)c1cc(F)c(F)cc1Cl)Nc1cc(F)ccc1N1CCC(C(=O)O)CC1`: “inactive”. Regarding `ClC(Cl)=C(c1ccc(Cl)cc1)c1ccc(Cl)cc1`, the result was inactive. On the same count and under the same terms, the value for `CCC(C)(c1ccc(O)cc1)c1ccc(O)cc1` was “inactive”; that for `COS(=O)(=O)OC` was “inactive”. Turning to `N#Cc1ccc(N(CC(N)=O)CC(F)(F)F)cc1C(F)(F)F`, the compound was called inactive.

Turning to `CCC(=O)O[C@H]1CC[C@H]2[C@@H]3CCC4=CC(=O)CC[C@]4(C)[C@H]3CC[C@]12C`, the outcome was inactive.

On to `CCCCCCCCOC(=O)c1ccccc1C(=O)OCCCCCCCC`, for which the outcome was inactive.

Read-out in a further assay: 3-Hydroxy-3-Methylglutaryl-CoA Synthase 2 (HMGCS2), HMGCS2 (gene 3158)
In words: LTEA_HepaRG_HMGCS2: Life Technologies and Expression Analysis (LTEA) Assay for 3-Hydroxy-3-Methylglutaryl-CoA Synthase 2 (HMGCS2) using HepaRG (AID 2283504). The settings on record: mRNA level, 48 h; actives raise or lower the signal. The method, boiled down:
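HepaRG, plated 48 h then switched to serum-free induction media; cmpd 8-pt, max 100 uM, 1/2-log, 0.5% DMSO, n=2, 48 h. HMGCS2 mRNA by Fluidigm TaqMan qRT-PCR, ACTB/GAPDH/POLR2A norm; bidirectional fit vs DMSO.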
For the compound `CC(C)(O)C(=O)Nc1ccc([N+](=O)[O-])c(C(F)(F)F)c1`, the concentration at half-maximal activity (AC50) is 44.8 µM (active). In the case of `CCC(C)(CC)c1cc(NC(=O)c2c(OC)cccc2OC)on1`, the compound was called inactive. Turning to `Cc1ccccc1O`, the outcome was inactive. The same measure, in the same setting: next, `CN(C)CCO`: “inactive”. Consider `Cc1ccccc1CO[C@@H]1C[C@@]2(C(C)C)CC[C@]1(C)O2`, for which the result was inactive. For the compound `Cc1cc(-c2ccc(N)c(C)c2)ccc1N`, the AC50 was 19.3 µM (active).

With `c1cc2ccc3cccc4ccc(c1)c2c34`, the compound was classed as inactive. `Oc1c(Cl)c(Cl)c(Cl)c(Cl)c1Cl`: the AC50 was 4.84 µM (active). Consider `O=NN(c1ccccc1)c1ccccc1`, for which the compound was classed as inactive.

Take `Clc1ccc(C(c2ccccc2Cl)C(Cl)(Cl)Cl)cc1` (stereo not drawn): the AC50 is 50 µM (active). With `NS(=O)(=O)C(F)(F)C(F)(F)C(F)(F)C(F)(F)C(F)(F)C(F)(F)C(F)(F)C(F)(F)F`, the half-maximal activity concentration (AC50) was 12.8 µM (active). On to `O=S(=O)(O)C(F)(F)C(F)(F)C(F)(F)C(F)(F)F`, for which the call was inactive. For `Nc1ccc(-c2ccc(N)cc2)cc1`, the compound was called inactive. For `C=CC(N)=O`, the result was inactive.

`CCOCCOC(C)=O`: the compound was classed as inactive. `O=C(O)C(F)(F)C(F)(F)C(F)(F)C(F)(F)C(F)(F)C(F)(F)C(F)(F)C(F)(F)F`: the AC50 is 80.4 µM (active). Same read-out and setting: the value for `CCCCCCCCCc1ccc(O)cc1` was 50 µM (active). On the same count and under the same terms, next, `CO/C=C(/C(=O)OC)c1ccccc1COc1cccc(C(F)(F)F)n1`: 6.85 µM (active); `ClC1=C(Cl)[C@]2(Cl)[C@@H]3[C@@H]4C[C@@H]([C@H]5O[C@@H]45)[C@@H]3[C@@]1(Cl)C2(Cl)Cl`: 50 µM (active). As to `Cc1ccccc1[N+](=O)[O-]`, the call was inactive. On the same count and under the same terms, next, `Oc1ccc(Cl)cc1Cl`: “inactive”; `Clc1ccc(C(Cl)(Cl)Cl)cc1`: “inactive”.

For the compound `C=CC(=O)NCNC(=O)C=C`, the outcome was inactive.

`C1CC2OC2CC1C1CO1` (stereo not drawn): the compound was called inactive. Consider `O=C(NC(=O)c1c(F)cccc1F)Nc1cc(Cl)c(OC(F)(F)C(F)F)c(Cl)c1`, for which the AC50 is 34.7 µM (active).

For the compound `O=C(NC(=O)c1cc(F)c(F)cc1Cl)Nc1cc(F)ccc1N1CCC(C(=O)O)CC1`, the concentration at half-maximal activity (AC50) was 20.3 µM (active). For `CCC(C)(c1ccc(O)cc1)c1ccc(O)cc1`, the result was inactive. Same read-out and setting: the value for `COS(=O)(=O)OC` was “inactive”; that for `N#Cc1ccc(N(CC(N)=O)CC(F)(F)F)cc1C(F)(F)F` was “inactive”.

For the compound `CCC(=O)O[C@H]1CC[C@H]2[C@@H]3CCC4=CC(=O)CC[C@]4(C)[C@H]3CC[C@]12C`, the compound was called inactive.

`CCCCCCCCOC(=O)c1ccccc1C(=O)OCCCCCCCC`: the compound was classed as inactive.
